# CYP2C9 inh: blocks human cytochrome P450 2C9; P11712; CYP2C9 Supersomes, luciferin-H conversion, luminescence; inhibition, % at 5 µM; 96,000 tested, 20% active;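 active means blocking of liver enzyme CYP2C9 beyond about 50% at 5 µM, limit read from the data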
# CYP2C9 activ: increases human cytochrome P450 2C9 activity; 96,000 tested, 1.4% active; P11712; activation factor at 5 µM; recombinant CYP2C9, luciferin-H conversion, luminescence; active compounds read high; factor 1 = untreated enzyme, 0 = blocked;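 active means activation factor of 2 or more for CYP2C9 at a 5 µM dose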;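 further: 0 = sulfaphenazole-blocked wells and 1 = vehicle-only wells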
# PTK2B oligo ant: blocks oligomerization of human Pyk2 in cells | Q14289 | Q293 cells, Pyk2 FERM NanoBiT luminescence; active compounds read low | z-score (the deposit names both 25 µM and 10 µM) | 99,000 tested, 0.83% active | AID 1347419;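 active means Z-score of -3 or lower, scaled per plate to the spread of control and sample wells; inactive means z-score above -3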;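 further: negative z-score means lost luminescence so less FERM oligomerization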
# CYP2C19 inh: blocks human cytochrome P450 2C19; inhibition, % at 5 µM; CYP2C19 Supersomes, luciferin-H EGE luminescence, 30 min; 96,000 tested, 21% active; P33261; AID 778;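 active means CYP2C19 inhibition above a set limit at 5 µM in the primary screen, cut at about 50% in these data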;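 further: plate controls were negative control wells for no effect and 2.5 mM tranylcypromine positive control for full effect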
# Target sequence (P33261 whole entry, looked up): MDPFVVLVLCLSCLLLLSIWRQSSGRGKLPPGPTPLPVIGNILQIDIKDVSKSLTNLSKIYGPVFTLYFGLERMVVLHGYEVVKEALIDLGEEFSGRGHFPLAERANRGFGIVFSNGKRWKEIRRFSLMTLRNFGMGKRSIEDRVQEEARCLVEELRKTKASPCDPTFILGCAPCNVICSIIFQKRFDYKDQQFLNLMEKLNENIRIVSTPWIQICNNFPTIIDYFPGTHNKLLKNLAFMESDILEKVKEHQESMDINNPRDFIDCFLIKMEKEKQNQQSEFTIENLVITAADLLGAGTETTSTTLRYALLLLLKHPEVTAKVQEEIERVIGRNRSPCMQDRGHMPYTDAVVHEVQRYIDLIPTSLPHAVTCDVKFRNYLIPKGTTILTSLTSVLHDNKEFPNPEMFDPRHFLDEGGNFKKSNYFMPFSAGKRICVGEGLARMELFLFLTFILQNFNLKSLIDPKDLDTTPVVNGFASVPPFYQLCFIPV
# CYP2C19 act: increases human CYP2C19 enzyme activity; recombinant CYP2C19, luciferin-H EGE luminescence; active compounds read high; 0 = fully inhibited enzyme, 1 = untreated enzyme; AID 1025; activation factor at 5 µM; 96,000 tested, under 10 active;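 active means activation factor of at least 2 at 5 µM in the primary screen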;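 further: 0 = wells with 2.5 mM tranylcypromine and 1 = vehicle-only wells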
# The depositor's hits bear a star; · = no result shown. Only some compounds are listed: those with a hit (about 28% of all), similar ones and a draw of the others.
SMILES,CYP2C9 inh,CYP2C9 activ,PTK2B oligo ant,CYP2C19 inh,CYP2C19 act
CCOc1ccccc1NC(=O)CN(C)S(=O)(=O)c1ccc(OC)c(C)c1,-20,1.2,-0.26,99*,0
CCCC(NS(=O)(=O)c1ccc(Br)cc1)C(=O)O (stereo not drawn),18,0.8,1.5,25,0.8
CC(C)C(=O)NC(NCC1CCCO1)C(Cl)(Cl)Cl (stereo not drawn),13,0.9,0.35,32,0.7
CCC(C)NS(=O)(=O)c1cccs1 (stereo not drawn),12,0.9,0.08,50,0.5
CCOC(=O)CCc1c(C)nc2ncnn2c1C,-9,1.1,-0.43,-7,1.1
COC(=O)[C@@H](NC(=O)NCc1ccccc1Cl)C(C)C,2,1,0.83,45,0.6
CCC(C(=O)NCc1ccco1)N(C(=O)CNS(=O)(=O)c1ccccc1)C1CCCCC1 (stereo not drawn),37,0.6,1.5,71*,0.3
O=C(Cn1c(NCCCO)nc2ccccc21)c1ccc(Br)cc1,58*,0.4,0.35,74*,0.3
Cc1ccc(-c2cc(-c3ccc(C)o3)nc(N)c2C#N)cc1,28,0.7,-0.55,10,0.9
CCCc1[nH]nc2c1C(c1ccc(OC)c(Cn3nnc4ccccc43)c1)C(C#N)=C(N)O2 (stereo not drawn),62*,0.4,0.58,43,0.6
Cc1cc(C)c(C(N)=O)c(NC(=O)Nc2ccccc2)n1,0,1,0.94,-5,1
Cc1cc(NC(=O)CSc2nc3ccccc3n2CC(=O)N2CCCCC2)no1,25,0.8,0.43,34,0.7
CCN(CC(=O)Nc1ccccc1Br)Cc1nc2ccccc2c(=O)[nH]1,50,0.5,-0.09,54*,0.5
CCOc1cc(S(=O)(=O)N2CCN(CC)CC2)ccc1Cl,-134,2.3*,-0.46,65*,0.4
N#CC1(Cc2ccccc2Cl)c2ccccc2C=CN1C(=O)c1ccccc1 (stereo not drawn),84*,0.2,-1.9,91*,0.1
O=C(O)C1CCCCC1C(=O)NCCCN1CCOCC1 (stereo not drawn),0,1,-0.86,12,0.9
COc1ccc(Br)cc1CNC(=O)CCN1C(=O)COc2ccccc21,-8,1.1,0.2,81*,0.2
Cn1c(=O)c2ncn(CC(=O)Nc3cc(C(F)(F)F)ccc3N3CCOCC3)c2n(C)c1=O,57*,0.4,-0.78,41,0.6
COc1ccc(S(=O)(=O)N2CCCC(C(=O)NCc3ccncc3)C2)cc1Cl (stereo not drawn),98*,0,-1.7,100*,0
Cc1ccc(C)c(NC(=O)c2ccccc2O)c1,51*,0.5,-1,33,0.7
COc1cccc(Cn2c(-c3nonc3N)nc3ccccc32)c1,31,0.7,-2.6,30,0.7
O=C(Cc1cccs1)N1CCCC(c2nc3c(nnn3Cc3ccccc3Cl)c(=O)[nH]2)C1 (stereo not drawn),91*,0.1,0.86,66*,0.3
CCOc1ccc2[nH]c(=O)c(CN(Cc3ccco3)C(CC)c3nnnn3Cc3ccccc3)cc2c1 (stereo not drawn),30,0.7,2,16,0.8
CC(C)(C)n1nnnc1C(c1cccnc1)N1CCN(c2ccccc2)CC1 (stereo not drawn),19,0.8,-1,59*,0.4
Cc1nc(SC2CC(=O)N(c3ccc([N+](=O)[O-])cc3)C2=O)nc2c1CCCC2 (stereo not drawn),12,0.9,0.21,21,0.8
SMILES,CYP2C9 inh,CYP2C9 activ,PTK2B oligo ant,CYP2C19 inh,CYP2C19 act
CCn1c2ccccc2c2nc3cc(OC)c(OC)cc3nc21,46,0.5,-0.74,19,0.8
COC(=O)c1ccc(CNC(=O)CN(CCC(C)C)S(=O)(=O)c2ccc3c(c2)OCCO3)cc1,·,·,-0.28,·,·
Cc1cc(NC(=O)c2cnn3c(C(F)F)cc(-c4ccccc4)nc23)no1,13,0.9,-2,2,1
FC(F)(F)c1cccc(NCc2cn3cccnc3n2)c1,0,1,·,25,0.7
CCCCC(=O)Nc1ccc(NC(=O)c2ccc3c(c2)OCO3)cc1OC,59*,0.4,-0.05,86*,0.1
O=C1c2ccccc2C(=O)N1c1ccc(-c2nc3ccccc3o2)cc1,-6,1.1,·,-12,1.1
COc1cc(S(=O)(=O)N2CCC(O)(c3cccc(C(F)(F)F)c3)CC2)ccc1-n1cnnn1,64*,0.4,-0.65,32,0.7
CCC(Oc1ccc2c(c1)C(=O)CC(C)(C)O2)C(=O)NCCN1CCCCCC1 (stereo not drawn),23,0.8,0.03,22,0.8
O=C(CN(C1CCCCC1)S(=O)(=O)c1ccc(F)cc1)NCCCO,7,0.9,0.93,-1,1
O=C(Nc1nc(-c2ccncc2)cs1)c1ccco1,76*,0.2,0.15,97*,0
CCOc1ccccc1N1CCN(C(=O)c2cc[n+]([O-])cc2)CC1,-6,1.1,0.44,80*,0.2
Cc1ccccc1OCC(=O)NC(=S)Nc1ccc(N2CCOCC2)c(Cl)c1,-3,1,0.53,4,1
O=C(CSCc1c(Cl)cccc1Cl)Nc1nccs1,75*,0.2,-0.67,22,0.8
COc1ccccc1N1CCN(/N=C/C=C\c2ccco2)CC1,1,1,-0.36,18,0.8
COc1ccc(/C=N/N2CCN(c3ccccc3OC)CC2)cc1OC,-10,1.1,-0.13,9,0.9
CCOC(=O)CNC(=O)CSc1nc2ncc(Br)cc2[nH]1,64*,0.4,-1.1,31,0.7
O=C(NCCCn1ccnc1)c1cc(C(=O)C2CC2)c[nH]1,61*,0.4,0.08,56*,0.4
CN(CCc1ccccn1)C1CC(=O)N(c2ccc(Cl)cc2)C1=O (stereo not drawn),-25,1.3,1.8,28,0.7
O=C(O)C1CC=CCC1C(=O)Nc1ccccc1 (stereo not drawn),18,0.8,0.4,15,0.8
Cc1cccc(C)c1NC(=O)COc1cccc(/C=N/NC(=O)C(=O)NCc2ccccc2)c1,3,1,0.47,3,1
O=C(c1ccc2c(c1)C(=O)N(Cc1ccco1)C2O)N1CCOCC1 (stereo not drawn),-4,1,·,-1,1
O=c1[nH]c2cc3c(cc2cc1C(c1nnnn1Cc1ccccc1)N1CCCCCC1)OCCO3 (stereo not drawn),18,0.8,0.14,14,0.9
N#C/C(=C/c1ccccc1)c1nn(CCO)c(N)c1C#N,77*,0.2,0.16,94*,0.1
O=S(=O)(c1ccc(Nc2ccc3c(c2)OCO3)nc1)N1CCOCC1,78*,0.2,-0.5,8,0.9
Cc1ccccc1-c1nnc(SCC(=O)Nc2ccc3c(c2)OCCO3)n1N,73*,0.3,0.39,40,0.6
SMILES,CYP2C9 inh,CYP2C9 activ,PTK2B oligo ant,CYP2C19 inh,CYP2C19 act
COC1(OC)N=C(NC(=O)Nc2ccccc2)C2(C#N)C(c3ccccc3)C12C#N (stereo not drawn),5,0.9,0.64,-4,1
Cc1nnc(SCc2c(Cl)cccc2Cl)s1,6,0.9,-0.06,59*,0.4
COCCCNC(=O)c1ccccc1Oc1ccccc1,19,0.8,0.49,26,0.7
Cc1sc(NC(=O)CSc2nnc(C)c(=O)[nH]2)c(C#N)c1C,97*,0,0.5,12,0.9
CCN(CC)S(=O)(=O)c1ccc2oc(C(=O)NC3CCCc4ccccc43)c(C)c2c1 (stereo not drawn),59*,0.4,-0.14,25,0.7
CC(=O)NCCOC(=O)Nc1cccnc1,1,1,0.27,-9,1.1
CCOc1ccc(-c2nc(CSCC(=O)N3CCN(C(=O)c4ccco4)CC3)c(C)o2)cc1,80*,0.2,·,45,0.5

# Screening results as filed in PubChem BioAssay.
